In this assay the target is T1, CRBN, Q96SW2.
T1 chain: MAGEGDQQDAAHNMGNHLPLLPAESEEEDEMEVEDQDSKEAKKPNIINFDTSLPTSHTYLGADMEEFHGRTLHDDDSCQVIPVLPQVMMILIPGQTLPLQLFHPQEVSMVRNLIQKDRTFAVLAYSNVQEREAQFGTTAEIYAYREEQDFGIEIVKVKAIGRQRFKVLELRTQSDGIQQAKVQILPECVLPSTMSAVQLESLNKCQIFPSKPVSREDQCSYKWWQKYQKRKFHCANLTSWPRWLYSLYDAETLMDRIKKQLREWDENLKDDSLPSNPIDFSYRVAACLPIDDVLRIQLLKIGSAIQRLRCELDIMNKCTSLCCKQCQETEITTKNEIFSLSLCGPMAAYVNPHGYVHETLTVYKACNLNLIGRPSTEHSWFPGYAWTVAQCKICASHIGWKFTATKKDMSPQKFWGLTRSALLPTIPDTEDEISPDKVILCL
The assay is described as follows: log2 fold change of degron read counts, EGFP-low vs EGFP+ sorted cells (limma voom), compound-induced degradation; higher = more compound-induced degradation of the degron-EGFP fusion; degrons are variants of IKZF1/3 zinc finger 2; compound dose not given here. The note with it: Jurkat, 18 h.

[1] abbreviates: compound: compound 19 (5-tert-butyl-thalidomide).
The mark [2] stands for this setting: compound: compound 22 (5-morpholino-thalidomide).
Where [3] appears, read: compound: compound 33 (diphenyl IMiD analogue).

In all, about 8,300 sequences were measured (“log2 fold change of degron read counts, EGFP-low vs EGFP+ sorted cells (limma voom), compound-induced degradation”: median about -1.1, highest 2% from about 3.2 on). The entries come from a sample that favours the highest values as a whole.
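Note: pooled lentiviral library of zinc finger degron-EGFP fusions in mCherry-positive Jurkat cells, FACS-sorted after compound exposure, with degron abundance counted by next-generation sequencing.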

B1: 46F_47V_49P_50Q_52G_53A_54L_55F_67L_, Q9UKT9 (peptide)
chain: FVCPQCGALFTQKGNLLRHIKL
Take B1: the “log2 fold change of degron read counts” value under setting [1] is -2.37, the “log2 fold change of degron read counts” value under setting [2] was -1.48, the “log2 fold change of degron read counts” value under setting [3] was -0.389 and the “log2 fold change of degron read counts” value (compound: thalidomide) is -0.926.

B2: 46F_47G_49E_50I_52G_53A_54W_55F_67L_, Q9UKT9 (peptide)
chain: FGCEICGAWFTQKGNLLRHIKL
As to B2, the “log2 fold change of degron read counts” value under setting [1] was -0.259, the “log2 fold change of degron read counts” value under setting [2] was -1.17, the “log2 fold change of degron read counts” value under setting [3] stood at 0.513 and the “log2 fold change of degron read counts” value (compound: thalidomide) is -0.936.

B3: 46F_47L_49P_50Q_52G_53A_54Q_55F_67L_, Q9UKT9 (peptide)
chain: FLCPQCGAQFTQKGNLLRHIKL
In the case of B3, the “log2 fold change of degron read counts” value was -2.2 under setting [1], -2.3 under setting [2], 0.482 under setting [3] and -0.585 (compound: thalidomide).

B4: 46F_47D_49N_50I_52G_53A_54I_55F_67L_, Q9UKT9 (peptide)
chain: FDCNICGAIFTQKGNLLRHIKL
As for B4, the “log2 fold change of degron read counts” value by setting is: under setting [1], -1.43; under setting [2], -1.22; under setting [3], -0.173; (compound: thalidomide) 0.319.

B5: 46F_47Y_49E_50I_52G_53H_54S_55F_67L_, Q9UKT9 (peptide)
chain: FYCEICGHSFTQKGNLLRHIKL
For the sequence B5, the “log2 fold change of degron read counts” value was -2.01 under setting [1], -3.04 under setting [2], -1.92 under setting [3] and -2.8 (compound: thalidomide).

B6: 46F_47V_49N_50Q_52G_53A_54G_55F_67L_, Q9UKT9 (peptide)
chain: FVCNQCGAGFTQKGNLLRHIKL
Regarding B6, the “log2 fold change of degron read counts” value is -2.26 under setting [1], -1.63 under setting [2], -0.863 under setting [3] and -1.05 (compound: thalidomide).

B7: 46F_47F_49E_50I_52G_53H_54V_55F_67L_, Q9UKT9 (peptide)
chain: FFCEICGHVFTQKGNLLRHIKL
Regarding B7, the “log2 fold change of degron read counts” value is -1.37 under setting [1], -1.97 under setting [2], -2.03 under setting [3] and -1.87 (compound: thalidomide).

B8: 46L_47C_49E_50I_52G_53F_54H_55C_67L_, Q9UKT9 (peptide)
chain: LCCEICGFHCTQKGNLLRHIKL
With B8, the “log2 fold change of degron read counts” value is, setting by setting: under setting [1], 0.332; under setting [2], -0.174; under setting [3], 1.51; (compound: thalidomide) 0.845.

B9: 46L_47Y_49E_50I_52G_53F_54H_55C_67L_, Q9UKT9 (peptide)
chain: LYCEICGFHCTQKGNLLRHIKL
Turning to B9, the “log2 fold change of degron read counts” value was determined as 3.13 under setting [1], 3.42 under setting [2], 2.8 under setting [3] and 1.66 (compound: thalidomide).

B10: 46L_47I_49E_50I_52G_53F_54H_55C_67L_, Q9UKT9 (peptide)
chain: LICEICGFHCTQKGNLLRHIKL
Consider B10, for which the “log2 fold change of degron read counts” value is, setting by setting: under setting [1], -0.287; under setting [2], 0.622; under setting [3], 1.12; (compound: thalidomide) 1.6.

B11: 46L_47S_49E_50I_52G_53F_54H_55C_67L_, Q9UKT9 (peptide)
chain: LSCEICGFHCTQKGNLLRHIKL
On to B11, for which the “log2 fold change of degron read counts” value is 0.928 under setting [1], 0.357 under setting [2], 0.553 under setting [3] and 0.222 (compound: thalidomide).

B12: 46L_47A_49E_50I_52G_53F_54H_55C_67L_, Q9UKT9 (peptide)
chain: LACEICGFHCTQKGNLLRHIKL
Regarding B12, the “log2 fold change of degron read counts” value is, setting by setting: under setting [1], 1.51; under setting [2], 0.415; under setting [3], 0.86; (compound: thalidomide) -0.0575.

B13: 46L_47W_49E_50I_52G_53F_54H_55C_67L_, Q9UKT9 (peptide)
chain: LWCEICGFHCTQKGNLLRHIKL
As for B13, the “log2 fold change of degron read counts” value was 2.73 under setting [1], 3.48 under setting [2], 2.33 under setting [3] and 1.12 (compound: thalidomide).

B14: 46F_47H_49N_50Q_52G_53A_54R_55F_67L_, Q9UKT9 (peptide)
chain: FHCNQCGARFTQKGNLLRHIKL
Turning to B14, the “log2 fold change of degron read counts” value by setting is: under setting [1], -1.49; under setting [2], -1.78; under setting [3], -1.81; (compound: thalidomide) -2.18.

B15: 46F_47V_49N_50Q_52G_53H_54T_55F_67L_, Q9UKT9 (peptide)
chain: FVCNQCGHTFTQKGNLLRHIKL
For the sequence B15, the “log2 fold change of degron read counts” value under setting [1] is -3.49, the “log2 fold change of degron read counts” value under setting [2] is -3.28, the “log2 fold change of degron read counts” value under setting [3] is -3.04 and the “log2 fold change of degron read counts” value (compound: thalidomide) was -3.41.

B16: 46L_47E_49P_50I_52G_53F_54D_55C_67L_, Q9UKT9 (peptide)
chain: LECPICGFDCTQKGNLLRHIKL
B16: the “log2 fold change of degron read counts” value was -2.52 under setting [1], -2.45 under setting [2], -1.18 under setting [3] and -0.86 (compound: thalidomide).

B17: 46L_47Y_49N_50Q_52G_53F_54Y_55C_67L_, Q9UKT9 (peptide)
chain: LYCNQCGFYCTQKGNLLRHIKL
As to B17, the “log2 fold change of degron read counts” value reads like this: under setting [1], -0.857; under setting [2], -0.989; under setting [3], -0.803; (compound: thalidomide) -0.772.

B18: 46F_47T_49P_50I_52G_53A_54V_55F_67L_, Q9UKT9 (peptide)
chain: FTCPICGAVFTQKGNLLRHIKL
B18: the “log2 fold change of degron read counts” value under setting [1] was 0.104, the “log2 fold change of degron read counts” value under setting [2] came to 2.31, the “log2 fold change of degron read counts” value under setting [3] worked out at 2.43 and the “log2 fold change of degron read counts” value (compound: thalidomide) stood at 2.95.

B19: 46F_47R_49P_50I_52G_53A_54V_55F_67L_, Q9UKT9 (peptide)
chain: FRCPICGAVFTQKGNLLRHIKL
As to B19, the “log2 fold change of degron read counts” value runs as follows: under setting [1], -1.19; under setting [2], -0.551; under setting [3], 1.51; (compound: thalidomide) 1.37.

B20: 46F_47G_49P_50I_52G_53A_54V_55F_67L_, Q9UKT9 (peptide)
chain: FGCPICGAVFTQKGNLLRHIKL
Consider B20, for which the “log2 fold change of degron read counts” value by setting is: under setting [1], 3.56; under setting [2], 2.54; under setting [3], 2.82; (compound: thalidomide) 1.23.

B21: 46F_47S_49P_50I_52G_53A_54V_55F_67L_, Q9UKT9 (peptide)
chain: FSCPICGAVFTQKGNLLRHIKL
In the case of B21, the “log2 fold change of degron read counts” value reads like this: under setting [1], 2.16; under setting [2], 1.75; under setting [3], 2.72; (compound: thalidomide) 1.48.

B22: 46F_47I_49P_50I_52G_53A_54V_55F_67L_, Q9UKT9 (peptide)
chain: FICPICGAVFTQKGNLLRHIKL
In the case of B22, the “log2 fold change of degron read counts” value is, setting by setting: under setting [1], -0.717; under setting [2], 0.836; under setting [3], 1.86; (compound: thalidomide) 1.85.

B23: 46F_47A_49P_50I_52G_53A_54V_55F_67L_, Q9UKT9 (peptide)
chain: FACPICGAVFTQKGNLLRHIKL
With B23, the “log2 fold change of degron read counts” value amounted to 2.91 under setting [1], 1.96 under setting [2], 1.75 under setting [3] and 1.06 (compound: thalidomide).

B24: 46F_47V_49P_50I_52G_53A_54V_55F_67L_, Q9UKT9 (peptide)
chain: FVCPICGAVFTQKGNLLRHIKL
B24: the “log2 fold change of degron read counts” value by setting is: under setting [1], -0.253; under setting [2], 1.32; under setting [3], 2.04; (compound: thalidomide) 2.17.

B25: 46F_47Q_49P_50I_52G_53A_54V_55F_67L_, Q9UKT9 (peptide)
chain: FQCPICGAVFTQKGNLLRHIKL
Consider B25, for which the “log2 fold change of degron read counts” value runs as follows: under setting [1], 0.109; under setting [2], 3.16; under setting [3], 2.7; (compound: thalidomide) 3.67.

B26: 46F_47E_49P_50I_52G_53A_54V_55F_67L_, Q9UKT9 (peptide)
chain: FECPICGAVFTQKGNLLRHIKL
For the sequence B26, the “log2 fold change of degron read counts” value under setting [1] is 0.283, the “log2 fold change of degron read counts” value under setting [2] is -0.0372, the “log2 fold change of degron read counts” value under setting [3] was 2.77 and the “log2 fold change of degron read counts” value (compound: thalidomide) worked out at 3.33.

B27: 46F_47R_49E_50I_52G_53R_54H_55F_67L_, Q9UKT9 (peptide)
chain: FRCEICGRHFTQKGNLLRHIKL
For B27, the “log2 fold change of degron read counts” value under setting [1] was -2.34, the “log2 fold change of degron read counts” value under setting [2] is -2.75, the “log2 fold change of degron read counts” value under setting [3] was -1.24 and the “log2 fold change of degron read counts” value (compound: thalidomide) was -1.05.

B28: 46F_47L_49E_50V_52G_53A_54Y_55F_67L_, Q9UKT9 (peptide)
chain: FLCEVCGAYFTQKGNLLRHIKL
With B28, the “log2 fold change of degron read counts” value under setting [1] was -0.235, the “log2 fold change of degron read counts” value under setting [2] is -1.51, the “log2 fold change of degron read counts” value under setting [3] was 0.35 and the “log2 fold change of degron read counts” value (compound: thalidomide) worked out at 0.301.

The record behind these values is the supplement of paper PMC12645437, “Orthogonal IMiD-Degron Pairs Induce Selective Protein Degradation in Cells” (ACS Chemical Biology, 2025).
